# Where a name gives a salt, the structure may show the parent alone.
# Legend:
# [1] = tested on: Vero E6 infected with SARS-CoV-2; experiment: morphology score (similarity to uninfected cells); higher = more like uninfected cells; conditions: 24 h
# [2] = tested on: Vero E6 infected with SARS-CoV-2; experiment: SARS-CoV-2 infection rate relative to infected DMSO; higher = more infection, active = 60 or less; conditions: 24 h
Compound,morphology score [1],SARS-CoV-2 infection rate [2]
Cc1ncc(Cl)cc1NCc1ccc(C(=O)N[C@@H](CC2CCCC2)C(=O)NC2CC2)s1 (10 µM),0.0746,106% (inactive)
CCNC(=O)C#Cc1ccc2c(C(=Nc3ccc(CN(C)C)cc3)c3ccccc3)c(O)[nH]c2c1 (0.833333 µM),-0.154,99% (inactive)
CCCC(=O)C1(c2ccccc2)CCN(C(=O)[C@@H](Cc2ccc(OC)cc2)NC(=O)[C@@H](N)Cc2cncn2C)CC1 (10 µM),0.106,98% (inactive)
CNC(=O)c1c(-c2ccc(F)cc2)oc2cc(N(CCO)S(C)(=O)=O)c(C3CC3)cc12 [nesbuvir] (10 µM),0.111,104% (inactive)
O=c1[nH]c(=O)n([C@H]2C[C@H](O)[C@@H](CO)O2)cc1Br [broxuridine] (0.833333 µM),0.0347,108% (inactive)
Cn1ccnc1S [methimazole] (10 µM),-0.0741,108% (inactive)
C[N+](C)(C)NCCC(=O)O [meldonium] (10 µM),0.253,88.5% (inactive)
CC1(C)CCC(C)(C)c2cc(C(=O)Nc3ccc(C(=O)O)cc3)ccc21 (10 µM),-0.326,112% (inactive)
O=Nc1ccc(O)c2ncccc12 (10 µM),-0.131,108% (inactive)
COc1ccc(C(CN(C)C)C2(O)CCCCC2)cc1 (stereo not drawn) [venlafaxine] (10 µM),0.00722,110% (inactive)
CC[C@H](CC[C@@H](C)[C@H]1CC[C@H]2[C@@H]3CC=C4C[C@@H](O[C@@H]5O[C@H](CO)[C@@H](O)[C@H](O)[C@H]5O)CC[C@]4(C)[C@H]3CC[C@]12C)C(C)C [daucosterol] (10 µM),0.0785,102% (inactive)
COc1ccc(CN2CCN(C(c3ccc(F)cc3)c3ccc(F)cc3)CC2)c(OC)c1OC [lomerizine] (10 µM),0.0043,108% (inactive)
COc1cccc(C2(O)CCCCC2CN(C)C)c1 (stereo not drawn) (10 µM),0.17,104% (inactive)
C[C@]12CC[C@@H]3c4ccc(OC(=O)N(CCCl)CCCl)cc4CC[C@H]3[C@@H]1CC[C@@H]2OP(=O)(O)O [estramustine-phosphate] (10 µM),0.0729,100% (inactive)
CCN(CC)CCCC(C)Nc1c2ccc(Cl)cc2nc2ccc(OC)cc12 (stereo not drawn) [mepacrine] (0.833333 µM),0.481,55.5% (active)
Cn1c(=O)c2c(ncn2CC(=O)O)n(C)c1=O [acefylline] (10 µM),0.124,100% (inactive)
Nc1ncc2c(n1)CC(c1ccco1)CC2=O (stereo not drawn) (10 µM),0.0161,99% (inactive)
Cc1ccc(-c2n[nH]c3c2C(c2cccc(O)c2)N(c2ccc(C(=O)O)cc2)C3=O)cc1 (stereo not drawn) (10 µM),0.169,91.5% (inactive)
CN[C@H](CC(C)C)C(=O)N[C@H]1C(=O)N[C@@H](CC(N)=O)C(=O)N[C@H]2C(=O)N[C@H]3C(=O)N[C@H](C(=O)N[C@H](C(=O)O)c4cc(O)cc(O)c4-c4cc3ccc4O)[C@H](O)c3ccc(c(Cl)c3)Oc3cc2cc(c3O[C@@H]2O[C@H](CO)[C@@H](O)[C@H](O)[C@H]2O[C@H]2C[C@](C)(N)[C@H](O)[C@H](C)O2)Oc2ccc(cc2Cl)[C@H]1O (10 µM),0.0907,104% (inactive)
CC(C)[C@H](N)C(=O)OCC(CO)OCn1cnc2c(=O)nc(N)[nH]c21 (mixture of isomers) [valganciclovir] (10 µM),0.118,102% (inactive)

Compound,morphology score [1],SARS-CoV-2 infection rate [2]
COC(=O)[C@@]12OC[C@]34[C@H]([C@@H](O)[C@@H]1O)[C@@]1(C)CC(=O)C(O)=C(C)[C@@H]1C[C@H]3OC(=O)[C@H](OC(=O)/C=C(\C)C(C)C)[C@@H]24 [bruceantin] (0.833333 µM),-0.0265,109% (inactive)
CCC[C@@H]1C[C@@H](C(=O)N[C@@H]([C@H]2O[C@H](SC)[C@H](O)[C@@H](O)[C@H]2O)[C@@H](C)O)N(C)C1 [lincomycin] (10 µM),-0.111,105% (inactive)
C[C@@]1(C(=O)O)NCCc2cc(O)c(O)cc21 [salsolinol-1-carboxylic-acid] (10 µM),-0.0436,97.5% (inactive)
CCCCN(CCCC)C(=O)CN1C[C@H](c2ccc3c(c2)OCO3)[C@@H](C(=O)O)[C@@H]1c1ccc(OC)cc1 [atrasentan] (10 µM),0.0179,108% (inactive)
Oc1ccc(Cl)cc1 [parachlorophenol] (10 µM),0.063,98% (inactive)
O=C(NCc1ccc(F)cc1)N1CCN2C(=O)OC(c3ccccc3)(c3ccccc3)[C@@H]2C1 (racemic) (10 µM),0.069,97% (inactive)
C[C@]12CCC(=O)C=C1C=C[C@@H]1[C@@H]2CC[C@@]2(C)[C@H]1CC[C@@]2(O)CCC(=O)O [potassium-canrenoate] (10 µM),-0.166,114% (inactive)
COc1ccc(C(=O)c2ccccc2)c(O)c1 [oxybenzone] (10 µM),0.131,102% (inactive)
N=C(N)NN=C1C=CC(=NNC(N)=S)C=C1 [ambazone] (10 µM),0.129,104% (inactive)
CN(C)CCOC(C)(c1ccccc1)c1ccccn1 (stereo not drawn) [doxylamine] (10 µM),0.112,96% (inactive)
CC(C)(C)CC(=O)Nc1c(F)cc(C(=O)/N=c2\sccn2COP(=O)(O)O)cc1F (10 µM),0.0762,93.5% (inactive)
CC(C)OC(=O)C1=CN(C(=O)c2ccc(F)c(F)c2)CC(C)(C)c2c1[nH]c1ccccc21 (10 µM),0.0521,100% (inactive)
O[C@@H]1CCCC[C@H]1N1CCC(c2ccccc2)CC1 (racemic) [vesamicol] (10 µM),0.23,98.5% (inactive)
C[C@@H]([C@H](O)c1ccc(O)cc1)N1CCC(Cc2ccccc2)CC1 (racemic) [ifenprodil] (10 µM),0.0632,100% (inactive)
CC(C)c1ccc(CC(=O)N2CCC[C@@H](c3cccc(OC(C)(C)C(=O)O)c3)C2)cc1 (10 µM),0.109,96% (inactive)
CC(C)(C)NC(=O)N[C@H](C(=O)N1C[C@H]2[C@@H]([C@H]1C(=O)NC(CC1CCC1)C(=O)C(N)=O)C2(C)C)C(C)(C)C (stereo partly drawn) [boceprevir] (10 µM),0.133,113% (inactive)
Cn1cc(C2=C(c3cn(C4CCN(Cc5ccccn5)CC4)c4ccccc34)C(=O)NC2=O)c2ccccc21 [enzastaurin] (10 µM),-0.0103,112% (inactive)
CC(=O)OCC1=C(C(=O)O)N2C(=O)[C@@H](NC(=O)Cc3cccs3)[C@H]2SC1 [cephalothin] (10 µM),-0.0126,102% (inactive)
Nc1cc(-c2ccncc2)c[nH]c1=O [amrinone] (10 µM),0.00166,112% (inactive)
COc1ccc2[nH]c(I)c(CCNC(C)=O)c2c1 [2-iodomelatonin] (10 µM),0.0455,88% (inactive)

Compound,morphology score [1],SARS-CoV-2 infection rate [2]
CC(C)C[C@@H](NC(=O)[C@H](Cc1ccccc1)NC(=O)CNC(=O)[C@@H](C)NC(=O)[C@@H](N)Cc1ccc(O)cc1)C(=O)O (10 µM),0.159,97% (inactive)
CCOCC(O)COc1ccc(NC(=O)CC[S+](C)C)cc1 (stereo not drawn) [suplatast] (10 µM),0.0407,102% (inactive)
CCCCCCCCCCCCCCCCCCCCCC(=O)Nc1ccn([C@@H]2O[C@H](CO)[C@@H](O)[C@@H]2O)c(=O)n1 [enocitabine] (10 µM),0.135,94.5% (inactive)
Nc1c(Br)cc(Br)cc1CN[C@H]1CC[C@H](O)CC1 [ambroxol] (10 µM),-0.155,114% (inactive)
CCCc1ncc(C[n+]2ccccc2C)c(N)n1 [amprolium] (10 µM),-0.0897,104% (inactive)
COc1ccc(CC(C)NCC(O)c2ccc(O)c(NC=O)c2)cc1 (stereo not drawn) [formoterol] (10 µM),0.0444,100% (inactive)
O=C(CN1CCNCC1)NC1CCCCC1 [esaprazole] (10 µM),0.0266,104% (inactive)
O=C1NC(=O)C(=Cc2ccc(-c3ccc(F)cc3)o2)S1 (stereo in doubt) (10 µM),0.0111,112% (inactive)
CCCNC(C)C(=O)Nc1c(C)csc1C(=O)OC (stereo not drawn) [articaine] (10 µM),0.0926,98% (inactive)
COc1cc(COc2cc(N)c(Cl)cc2C(=O)CCC2CCN(CCNS(C)(=O)=O)CC2)cc(OC)c1 (0.833333 µM),0.265,102% (inactive)
CCN(CC)CCNC(=O)c1cc(S(C)(=O)=O)ccc1OC [tiapride] (10 µM),0.0888,98% (inactive)
COc1ccc(F)c(F)c1C(=O)c1cnc(NC2CCN(S(C)(=O)=O)CC2)nc1N (10 µM),-0.352,118% (inactive)
Cc1nc(Nc2ncc(C(=O)Nc3c(C)cccc3Cl)s2)cc(N2CCN(CCO)CC2)n1 [dasatinib] (0.833333 µM),-0.0371,95.5% (inactive)
CC(C)n1nc(-c2cc3cc(O)ccc3[nH]2)c2c(N)ncnc21 (10 µM),-0.0614,95.5% (inactive)
CC(C)(C)c1cc(C(C)(C)C)c2c(c1)C(O)(C(F)(F)F)C(=O)O2 (racemic) (10 µM),0.239,95.5% (inactive)
C[C@H]1[C@H](C)CC[C@]2(C(=O)O)CC[C@]3(C)C(=CC[C@@H]4[C@@]5(C)C[C@@H](O)[C@H](O)C(C)(C)[C@@H]5CC[C@]43C)[C@H]12 [corosolic-acid] (10 µM),-0.302,116% (inactive)
CO/N=C(\C(=O)N[C@@H]1C(=O)N2C(C(=O)O)=C(Cn3ccc(=N)n3CCO)CS[C@H]12)c1csc(N)n1 [Cefoselis sulfate] (10 µM),0.115,101% (inactive)
CCCCCCCCCCCCCCCCCCN(CCCCCCCCCCCCCCCCCC)CCCN(CCO)CCO [avridine] (10 µM),0.0689,102% (inactive)
CC(=O)c1ccc2c(c1)N(CCCN1CCN(CCO)CC1)c1ccccc1S2 [acetophenazine] (10 µM),0.201,96.5% (inactive)

# Source: the supplement of paper PMC13380429
